# Results: PubChem BioAssay (EPA / NIEHS)
# Inconclusive results are not listed. Activity calls are given as the source filed them. How the source made its calls: active means hit-call score of the fitted dose curve at least 0.9, where 1 is the maximum; inconclusive means response in the unintended direction; inactive means score below 0.9.
# Tests used:
# [1] = molecular target: human MAP Kinase-Activated Protein Kinase 2 (MAPKAPK2), MAPKAPK2 (gene 9261) (UniProt P49137); experiment: NVS_ENZ_hMAPKAPK2: NovaScreen (NVS) Enzymatic Assay for human MAP Kinase-Activated Protein Kinase 2 (MAPKAPK2) (AID 2283178)
# Outline: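 Cell-free recombinant human MAPKAPK2 activity measured by fluorescence with electrophoretic mobility shift separation of substrate and product, 1 hr after dosing. Loss of signal versus DMSO; primary screen at 25 uM, concentration-response up to 50 uM.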
# [2] = molecular target: human Phosphoinositide 3-kinase alpha (PI3Ka), PIK3CA (gene 5290) (UniProt P42336); experiment: NVS_ENZ_hPI3Ka: NovaScreen (NVS) Enzymatic Assay for human Phosphoinositide 3-kinase alpha (PI3Ka) (AID 2283196)
# Outline: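 Duplicate single-point screen (25 uM), then singleton dose-response (max 50 uM) for compounds meeting the threshold. Cell-free kinase reaction, 1 h; fluorescent mobility-shift readout.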
# [3] = molecular target: human Mitogen- and Stress-activated Protein Kinase-1 (Msk1), RPS6KA5 (gene 9252) (UniProt O75582); experiment: NVS_ENZ_hMsk1: NovaScreen (NVS) Enzymatic Assay for human Mitogen- and Stress-activated Protein Kinase-1 (Msk1) (AID 2283187)
# Outline: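 Recombinant kinase with fluorescent substrate; product separated by electrophoretic mobility shift, read 1 h after dosing. Screened in duplicate at 25 uM; hits (e.g. ≥30% inhibition) tested in concentration–response up to 50 uM. DMSO baseline.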
# [4] = molecular target: Tyrosine-protein phosphatase non-receptor type 11 (Homo sapiens) (UniProt Q06124); experiment: NVS_ENZ_hPTPN11: NovaScreen (NVS) Enzymatic Assay for human Protein Tyrosine Phosphatase Non-receptor Type 11 (PTPN11) (AID 2283202)
# Outline: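 Recombinant human PTPN11 activity on a fluorescent substrate, with substrate/product separated by electrophoretic mobility shift; read 0.5 h after dosing, loss of signal vs DMSO. Duplicate 25 uM screen, then concentration-response up to 50 uM.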
# [5] = molecular target: cAMP-dependent protein kinase catalytic subunit alpha (Homo sapiens) (UniProt P17612); experiment: NVS_ENZ_hPKA: NovaScreen (NVS) Enzymatic Assay for human Protein Kinase A (PKA) (AID 2283192)
# Outline: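 Recombinant human PKA with specific fluorescent substrate, product separated by electrophoretic mobility shift, read 1 h after dosing. Primary screen at 25 uM in duplicate; actives then run in concentration-response up to 50 uM, activity relative to DMSO.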
# [6] = molecular target: human Phosphodiesterase 5 (PDE5), PDE5A (gene 8654) (UniProt O76074); experiment: NVS_ENZ_hPDE5: NovaScreen (NVS) Enzymatic Assay for human Phosphodiesterase 5 (PDE5) (AID 2283194)
# Outline: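 Recombinant human PDE5 with specific substrate, read 1 h after dosing by fluorescence with electrophoretic mobility-shift separation of substrate and product. Initial single-concentration duplicate screen at 25 uM, actives followed in concentration series; loss of activity versus DMSO.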
# [7] = molecular target: human Matrix Metalloproteinase-3 (MMP3), MMP3 (gene 4314) (UniProt P08254); experiment: NVS_ENZ_hMMP3: NovaScreen (NVS) Enzymatic Assay for human Matrix Metalloproteinase-3 (MMP3) (AID 2283185)
# Outline: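 Cell-free recombinant human MMP3 activity, fluorescence intensity read 1 h after dosing. Primary screen duplicate at 25 uM, actives retested in concentration series; loss of signal vs DMSO baseline.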
# [8] = molecular target: human Phosphodiesterase 10 (PDE10), PDE10A (gene 10846) (UniProt Q9Y233); experiment: NVS_ENZ_hPDE10: NovaScreen (NVS) Enzymatic Assay for human Phosphodiesterase 10 (PDE10) (AID 2283195)
# Outline: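 Fluorescence/mobility-shift readout of PDE10A enzyme activity, taken 1 h post-dosing. Primary screen in duplicate at 25 uM; actives (e.g. ≥30% inhibition) retested as singleton concentration-response, top concentration 50 uM.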
# [9] = molecular target: Serine/threonine-protein phosphatase PP1-alpha catalytic subunit (Homo sapiens) (UniProt P62136); experiment: NVS_ENZ_hPPP1CA: NovaScreen (NVS) Enzymatic Assay for human Protein Phosphatase 1 Aatalytic subunit Alpha (PPP1CA) (AID 2283200)
# Outline: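 Recombinant enzyme activity read by fluorescence with electrophoretic mobility shift separating substrate from product, 1.33 h after dosing; loss of signal vs DMSO baseline. Primary screen in duplicate at 25 uM; actives retested in concentration-response up to 50 uM.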
# [10] = molecular target: Tyrosine-protein phosphatase non-receptor type 13 (Homo sapiens) (UniProt Q12923); experiment: NVS_ENZ_hPTPN13: NovaScreen (NVS) Enzymatic Assay for human Protein Tyrosine Phosphatase Non-receptor Type 13 (PTPN13) (AID 2283205)
# Outline: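 Cell-free assay of recombinant human PTPN13 with a fluorescent substrate, product separated by electrophoretic mobility shift and read 0.5 h after dosing. Primary screen at 25 uM in duplicate, then concentration-response up to 50 uM. Loss of signal fitted against DMSO.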
# [11] = molecular target: human Protein Phosphatase, Mg2+/Mn2+ Dependent 1A (PPM1A), PPM1A (gene 5494) (UniProt P35813); experiment: NVS_ENZ_hPPM1A: NovaScreen (NVS) Enzymatic Assay for human Protein Phosphatase, Mg2+/Mn2+ Dependent 1A (PPM1A) (AID 2283198)
# Outline: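 Cell-free recombinant PPM1A phosphatase assay with fluorescent substrate, read 1 h after dosing by electrophoretic mobility shift. Chemicals screened in duplicate at 25 uM, then in concentration-response up to 50 uM; loss of activity versus DMSO.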
# [12] = molecular target: human Phosphodiesterase 4A1 (PDE4A1), PDE4A (gene 5141) (UniProt P27815); experiment: NVS_ENZ_hPDE4A1: NovaScreen (NVS) Enzymatic Assay for human Phosphodiesterase 4A1 (PDE4A1) (AID 2283191)
# Outline: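 Cell-free recombinant human PDE4A1 with fluorescent substrate; product separated by electrophoretic mobility shift, 1 h. Screened at 25 uM, then up to 50 uM in concentration-response; loss of signal fitted against DMSO.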
# [13] = molecular target: human Matrix Metalloproteinase-9 (MMP9), MMP9 (gene 4318) (UniProt P14780); experiment: NVS_ENZ_hMMP9: NovaScreen (NVS) Enzymatic Assay for human Matrix Metalloproteinase-9 (MMP9) (AID 2283190);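 further: cell-free recombinant MMP9 protease activity read by fluorescent substrate signal; active means inhibition seen as loss of fluorescence signal versus DMSO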
# Outline: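 Screening concentration 25 uM, duplicate wells, then dose series for confirmation. Cell-free enzymatic reaction measured by fluorescence intensity 1 h post-dosing; decreased signal versus DMSO taken as activity.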
# [14] = molecular target: human Matrix Metalloproteinase-2 (MMP2), MMP2 (gene 4313) (UniProt P08253); experiment: NVS_ENZ_hMMP2: NovaScreen (NVS) Enzymatic Assay for human Matrix Metalloproteinase-2 (MMP2) (AID 2283184)
# Outline: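 Cell-free recombinant MMP2 activity with a fluorescent substrate, read 1 h after dosing. Primary screen in duplicate at 25 uM; actives then run in concentration series; loss of signal fitted versus DMSO.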
# [15] = molecular target: human Protein Tyrosine Phosphatase Non-receptor Type 1 (PTPN1), PTPN1 (gene 5770) (UniProt P18031); experiment: NVS_ENZ_hPTPN1: NovaScreen (NVS) Enzymatic Assay for human Protein Tyrosine Phosphatase Non-receptor Type 1 (PTPN1) (AID 2283201)
# Outline: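 Cell-free fluorogenic-substrate activity assay on recombinant enzyme, read 1.33 h after dosing by fluorescence and electrophoretic mobility shift; loss of signal vs DMSO baseline. Primary screen in duplicate at 25 uM, hits then run in concentration-response up to 50 uM.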
# [16] = molecular target: Tyrosine-protein phosphatase non-receptor type 12 (Homo sapiens) (UniProt Q05209); experiment: NVS_ENZ_hPTPN12: NovaScreen (NVS) Enzymatic Assay for human Protein Tyrosine Phosphatase Non-receptor Type 12 (PTPN12) (AID 2283204)
# Outline: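 Single-concentration duplicates (25 uM) preceded singleton concentration-response up to 50 uM for chemicals passing threshold. Cell-free recombinant PTPN12 activity was read 1.33 h after dosing via fluorescence after mobility-shift separation; loss of signal versus DMSO.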
# Chain of human Phosphodiesterase 10 (PDE10), PDE10A (gene 10846) (Q9Y233 whole entry, looked up): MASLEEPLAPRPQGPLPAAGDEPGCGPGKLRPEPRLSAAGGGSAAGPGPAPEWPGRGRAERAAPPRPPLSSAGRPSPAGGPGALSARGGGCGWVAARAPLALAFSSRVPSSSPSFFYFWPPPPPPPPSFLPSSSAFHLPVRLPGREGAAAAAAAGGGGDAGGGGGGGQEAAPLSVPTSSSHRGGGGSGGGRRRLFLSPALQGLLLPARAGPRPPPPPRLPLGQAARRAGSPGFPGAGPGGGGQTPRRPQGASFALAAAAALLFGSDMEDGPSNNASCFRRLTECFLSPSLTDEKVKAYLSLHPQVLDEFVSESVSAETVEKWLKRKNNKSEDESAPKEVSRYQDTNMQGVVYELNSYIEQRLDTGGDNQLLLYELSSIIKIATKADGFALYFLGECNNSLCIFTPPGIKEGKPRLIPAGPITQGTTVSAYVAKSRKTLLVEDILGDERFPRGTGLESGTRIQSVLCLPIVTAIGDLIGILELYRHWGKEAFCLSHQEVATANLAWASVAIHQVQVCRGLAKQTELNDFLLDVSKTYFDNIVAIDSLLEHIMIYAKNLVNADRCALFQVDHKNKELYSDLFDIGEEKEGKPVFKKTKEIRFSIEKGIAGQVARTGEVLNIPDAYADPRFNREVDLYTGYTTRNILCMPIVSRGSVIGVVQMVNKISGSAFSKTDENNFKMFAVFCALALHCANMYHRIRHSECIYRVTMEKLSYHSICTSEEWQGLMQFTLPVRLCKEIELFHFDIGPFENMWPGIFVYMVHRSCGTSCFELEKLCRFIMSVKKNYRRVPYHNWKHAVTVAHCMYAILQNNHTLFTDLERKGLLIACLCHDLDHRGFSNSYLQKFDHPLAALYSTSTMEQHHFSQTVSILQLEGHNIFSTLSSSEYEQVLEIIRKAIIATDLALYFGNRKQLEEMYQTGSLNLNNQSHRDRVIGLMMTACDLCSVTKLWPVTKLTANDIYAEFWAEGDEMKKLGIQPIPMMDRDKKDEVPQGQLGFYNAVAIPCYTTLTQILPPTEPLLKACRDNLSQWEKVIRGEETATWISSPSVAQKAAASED
# Chain of human Protein Phosphatase, Mg2+/Mn2+ Dependent 1A (PPM1A), PPM1A (gene 5494) (P35813 whole entry, looked up): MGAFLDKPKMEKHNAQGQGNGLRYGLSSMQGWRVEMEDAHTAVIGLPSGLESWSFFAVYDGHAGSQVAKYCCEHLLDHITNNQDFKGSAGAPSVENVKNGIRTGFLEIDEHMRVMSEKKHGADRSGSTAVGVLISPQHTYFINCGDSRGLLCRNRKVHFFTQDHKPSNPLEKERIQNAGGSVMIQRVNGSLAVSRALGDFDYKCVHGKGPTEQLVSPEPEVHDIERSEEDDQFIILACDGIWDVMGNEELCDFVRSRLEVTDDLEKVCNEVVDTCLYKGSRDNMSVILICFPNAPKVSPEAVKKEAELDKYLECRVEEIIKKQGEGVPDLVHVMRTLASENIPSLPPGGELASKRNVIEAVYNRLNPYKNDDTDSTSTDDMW
# Chain of human Phosphodiesterase 4A1 (PDE4A1), PDE4A (gene 5141) (P27815 whole entry, looked up): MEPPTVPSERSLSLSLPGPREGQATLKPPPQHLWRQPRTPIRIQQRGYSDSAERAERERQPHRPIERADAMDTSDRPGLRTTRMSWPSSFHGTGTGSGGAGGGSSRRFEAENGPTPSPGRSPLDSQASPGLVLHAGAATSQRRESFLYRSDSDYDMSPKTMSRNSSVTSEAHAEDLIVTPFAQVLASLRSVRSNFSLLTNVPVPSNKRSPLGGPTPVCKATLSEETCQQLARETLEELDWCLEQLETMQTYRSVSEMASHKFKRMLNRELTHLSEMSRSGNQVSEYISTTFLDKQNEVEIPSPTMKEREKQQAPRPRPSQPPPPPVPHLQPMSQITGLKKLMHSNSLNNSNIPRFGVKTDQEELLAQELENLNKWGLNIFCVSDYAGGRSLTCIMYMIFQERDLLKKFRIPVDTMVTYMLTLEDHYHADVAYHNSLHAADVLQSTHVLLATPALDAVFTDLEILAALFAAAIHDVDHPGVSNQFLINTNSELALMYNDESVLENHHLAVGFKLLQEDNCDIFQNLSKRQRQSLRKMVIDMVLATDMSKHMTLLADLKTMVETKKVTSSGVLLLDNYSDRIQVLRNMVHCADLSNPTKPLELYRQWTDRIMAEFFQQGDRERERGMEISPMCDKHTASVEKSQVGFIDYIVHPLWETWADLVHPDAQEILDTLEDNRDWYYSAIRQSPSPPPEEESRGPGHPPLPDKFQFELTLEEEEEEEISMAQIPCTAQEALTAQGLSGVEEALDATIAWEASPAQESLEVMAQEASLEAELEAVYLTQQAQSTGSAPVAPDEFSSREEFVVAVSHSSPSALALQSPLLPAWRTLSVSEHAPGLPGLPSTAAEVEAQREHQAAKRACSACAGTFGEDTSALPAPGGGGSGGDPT
# Chain of human Protein Tyrosine Phosphatase Non-receptor Type 1 (PTPN1), PTPN1 (gene 5770) (P18031 whole entry, looked up): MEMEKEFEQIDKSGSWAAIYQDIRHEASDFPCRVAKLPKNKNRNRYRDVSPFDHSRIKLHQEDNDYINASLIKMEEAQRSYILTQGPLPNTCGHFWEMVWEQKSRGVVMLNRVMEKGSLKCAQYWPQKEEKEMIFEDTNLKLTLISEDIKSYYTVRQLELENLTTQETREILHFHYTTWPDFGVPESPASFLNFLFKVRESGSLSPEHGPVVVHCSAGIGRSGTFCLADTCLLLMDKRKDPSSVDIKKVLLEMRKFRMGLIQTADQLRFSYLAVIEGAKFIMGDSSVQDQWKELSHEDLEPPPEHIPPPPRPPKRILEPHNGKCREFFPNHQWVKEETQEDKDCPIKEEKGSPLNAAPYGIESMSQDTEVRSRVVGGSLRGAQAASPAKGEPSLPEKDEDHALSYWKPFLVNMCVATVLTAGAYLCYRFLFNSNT
# Chain of human Phosphoinositide 3-kinase alpha (PI3Ka), PIK3CA (gene 5290) (P42336 whole entry, looked up): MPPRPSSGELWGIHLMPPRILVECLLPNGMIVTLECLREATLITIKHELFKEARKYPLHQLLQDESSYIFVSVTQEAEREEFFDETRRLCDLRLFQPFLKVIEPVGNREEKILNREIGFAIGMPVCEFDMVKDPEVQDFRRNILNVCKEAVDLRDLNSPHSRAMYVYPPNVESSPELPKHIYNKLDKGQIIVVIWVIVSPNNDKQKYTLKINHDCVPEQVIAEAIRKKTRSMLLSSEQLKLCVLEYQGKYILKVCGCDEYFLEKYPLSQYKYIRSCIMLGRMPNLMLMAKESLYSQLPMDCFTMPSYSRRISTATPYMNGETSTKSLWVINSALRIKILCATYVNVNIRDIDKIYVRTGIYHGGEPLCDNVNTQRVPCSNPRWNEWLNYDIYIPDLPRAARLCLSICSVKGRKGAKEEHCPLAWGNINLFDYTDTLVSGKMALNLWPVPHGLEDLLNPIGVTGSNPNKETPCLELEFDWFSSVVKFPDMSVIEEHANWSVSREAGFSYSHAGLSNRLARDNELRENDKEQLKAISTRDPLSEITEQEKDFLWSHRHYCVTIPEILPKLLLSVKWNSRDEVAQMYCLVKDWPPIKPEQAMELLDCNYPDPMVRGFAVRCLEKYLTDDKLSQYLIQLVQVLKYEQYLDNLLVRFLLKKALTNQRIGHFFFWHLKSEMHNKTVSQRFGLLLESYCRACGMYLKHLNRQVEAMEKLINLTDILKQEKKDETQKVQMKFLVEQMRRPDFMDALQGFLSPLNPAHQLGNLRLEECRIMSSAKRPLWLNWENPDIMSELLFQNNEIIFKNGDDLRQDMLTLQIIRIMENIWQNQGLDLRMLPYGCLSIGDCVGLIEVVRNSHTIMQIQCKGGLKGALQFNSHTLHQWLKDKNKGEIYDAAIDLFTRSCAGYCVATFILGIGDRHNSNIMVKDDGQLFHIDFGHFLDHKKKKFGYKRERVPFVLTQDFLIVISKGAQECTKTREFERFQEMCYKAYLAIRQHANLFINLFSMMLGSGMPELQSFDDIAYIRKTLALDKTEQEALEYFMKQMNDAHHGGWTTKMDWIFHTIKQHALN
# Chain of human Mitogen- and Stress-activated Protein Kinase-1 (Msk1), RPS6KA5 (gene 9252) (O75582 whole entry, looked up): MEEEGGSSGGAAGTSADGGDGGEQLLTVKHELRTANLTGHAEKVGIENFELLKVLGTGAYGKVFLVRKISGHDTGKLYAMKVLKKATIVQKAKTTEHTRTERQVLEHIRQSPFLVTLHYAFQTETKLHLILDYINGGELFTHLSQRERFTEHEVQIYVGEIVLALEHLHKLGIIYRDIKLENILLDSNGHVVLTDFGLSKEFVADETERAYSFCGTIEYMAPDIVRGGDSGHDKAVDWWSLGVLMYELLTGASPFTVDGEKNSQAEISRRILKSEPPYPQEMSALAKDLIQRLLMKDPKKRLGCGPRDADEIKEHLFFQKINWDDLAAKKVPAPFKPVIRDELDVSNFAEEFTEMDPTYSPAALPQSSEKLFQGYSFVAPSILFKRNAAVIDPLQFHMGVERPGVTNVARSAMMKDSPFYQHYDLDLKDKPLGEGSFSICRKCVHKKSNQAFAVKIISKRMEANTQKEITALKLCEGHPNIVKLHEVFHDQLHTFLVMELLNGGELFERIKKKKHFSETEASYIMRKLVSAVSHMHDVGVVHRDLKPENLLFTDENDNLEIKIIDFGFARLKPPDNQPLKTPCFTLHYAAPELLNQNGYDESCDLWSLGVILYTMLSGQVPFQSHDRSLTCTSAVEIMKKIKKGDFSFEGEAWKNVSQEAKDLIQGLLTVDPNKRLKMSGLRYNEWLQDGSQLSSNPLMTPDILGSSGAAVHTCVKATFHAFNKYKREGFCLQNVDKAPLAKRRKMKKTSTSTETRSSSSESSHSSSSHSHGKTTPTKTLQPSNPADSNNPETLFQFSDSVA
# Chain of Serine/threonine-protein phosphatase PP1-alpha catalytic subunit (Homo sapiens) (P62136 whole entry, looked up): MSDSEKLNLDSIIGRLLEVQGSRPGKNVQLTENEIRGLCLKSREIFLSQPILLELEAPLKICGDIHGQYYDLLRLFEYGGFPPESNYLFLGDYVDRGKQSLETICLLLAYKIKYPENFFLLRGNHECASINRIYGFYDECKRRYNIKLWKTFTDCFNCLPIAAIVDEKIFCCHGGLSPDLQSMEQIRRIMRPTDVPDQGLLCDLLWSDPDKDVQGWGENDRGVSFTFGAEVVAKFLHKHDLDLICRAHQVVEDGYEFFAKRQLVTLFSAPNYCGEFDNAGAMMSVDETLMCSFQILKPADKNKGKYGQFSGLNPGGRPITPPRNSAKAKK
smiles,measurement,setting,value
O=C1c2c(O)cccc2Cc2cccc(O)c21,outcome,[1],inactive
same,outcome,[2],inactive
CN(C)C(=O)NC1(c2ccccc2)CCN(CCC[C@]2(c3ccc(Cl)c(Cl)c3)CCCN(C(=O)c3ccccc3)C2)CC1,outcome,[3],inactive
CCN(CC)CCOc1ccc(C(=C(Cl)c2ccccc2)c2ccccc2)cc1,outcome,[4],inactive
CC(=O)CC(c1ccccc1)c1c(O)c2ccccc2oc1=O (configuration not stated),outcome,[5],inactive
Oc1ccccc1O,outcome,[6],inactive
O=Cc1ccccc1C=O,AC50,[7],6.96 µM (active)
CC(C)(O)c1ccc(CNC(=O)c2cccnc2Oc2ccc(F)cc2)cc1,outcome,[6],inactive
same,outcome,[8],inactive
CC(N)=O,outcome,[6],inactive
CN(C)C(=O)NC1(c2ccccc2)CCN(CC[C@@]2(c3ccc(F)c(F)c3)CN(C(=O)c3ccccc3)CCO2)CC1,outcome,[3],inactive
same,AC50,[6],40 µM (active)
same,outcome,[2],inactive
same,outcome,[9],inactive
same,outcome,[4],inactive
CCCCOC(=O)CCCCC(=O)OCCCC,outcome,[8],inactive
same,outcome,[10],inactive
Cc1ccc(C(C)(C)C)c(O)c1,outcome,[11],inactive
CC1(C)C(=O)NC(=O)N1CO,outcome,[6],inactive
CCCCCCCCCCCCCCOS(=O)(=O)O,AC50,[7],26 µM (active)
same,AC50,[12],18.6 µM (active)
COc1ccc(OC(F)(F)F)cc1CN[C@H]1CCCN[C@H]1c1ccccc1,outcome,[3],inactive
same,outcome,[12],inactive
same,outcome,[5],inactive
same,outcome,[6],inactive
same,outcome,[8],inactive
same,outcome,[2],inactive
same,outcome,[10],inactive
C/C=C/C=C/C(=O)O,AC50,[13],1.24 µM (active)
same,outcome,[12],inactive
same,outcome,[8],inactive
CSc1ccc(Oc2ccc(S(N)(=O)=O)cc2CN(C)C)cc1C,AC50,[14],9.97 µM (active)
same,outcome,[11],inactive
CC(C)NCC(O)c1ccc(O)c(O)c1 (configuration not stated),outcome,[12],inactive
same,outcome,[4],inactive
NCCOCCOCCN,outcome,[15],inactive
Nc1nc(Cl)nc2c1ncn2[C@H]1C[C@H](O)[C@@H](CO)O1,AC50,[12],9.18 µM (active)
O=C(NS(=O)(=O)/C=C/c1cccs1)c1ccc(F)cc1Br,outcome,[15],inactive
same,outcome,[16],inactive
OCC(O)CO,outcome,[13],inactive
S=c1[nH]c2ccccc2s1,outcome,[3],inactive
same,outcome,[5],inactive
COc1ccc(C(=O)Nc2nc3ccccc3c(NCc3ccccc3)c2C#N)cc1,AC50,[12],17.7 µM (active)
CCCCCCCCCCCCCCCCO,outcome,[11],inactive
CC(=O)OC1CC(C)OC(C)O1 (configuration not stated),outcome,[11],inactive
O=C(Oc1ccccc1)c1cccc(C(=O)Oc2ccccc2)c1,outcome,[5],inactive
CCCCC(CC)COP(=O)(OCC(CC)CCCC)OCC(CC)CCCC (configuration not stated),outcome,[15],inactive
